“And” between values parts separate entries of the source, which are not always exact repeats. Identical values can stand only once. Inconclusive results are not listed. The source made the active and inactive calls. Calls come from the whole dose curve; as a rule, active = well fitted curve in the direction sought with a large enough effect; inconclusive = small, poorly fitted or top-dose-only effect, or another doubt; inactive = no such curve, though single readings can be large; an effect the other way counts as inactive or inconclusive.
How the values were obtained:
[1] = Quantitative highthroughput screen to assess conditional lethalithy of NOMO1 cells grown in RPMI1640 with dialyzed fetal bovine serum (RPMI+ds) (AID 1963877); note: nearly all actives have a fitted effect of over 30% in size; note: potency is the fitted concentration of half-maximal effect;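 for viability: series mostly up to about 46 µM; 100% = DMSO control wells and 0% = empty wells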
Summary of the method: (§1)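 Each medium arm—HPLM with 10% dialyzed FBS, or RPMI1640 with 5 mM glucose and 10% untreated or dialyzed FBS—was screened against an 11-point, 3-fold compound titration for 48 h at 37 °C, with CellTiter-Glo luminescence as endpoint.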

[2] = Quantitative highthroughput screen to assess conditional lethalithy of NOMO1 cells grown in Human Plasma-Like Medium with dialyzed fetal bovine serum (HPLM+ds) (AID 1963878); note: nearly all actives have a fitted effect of over 35% in size; note: potency is the fitted concentration of half-maximal effect;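 for viability: 100% = DMSO wells and 0% = empty wells on each plate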
Summary of the method: as §1

[3] = Quantitative highthroughput screen to assess conditional lethalithy of P12 Ichikawa cells grown in Human Plasma-Like Medium with dialyzed fetal bovine serum (HPLM+ds) (AID 1963879); conditions: Potency: viability; note: nearly all actives have a fitted effect of over 35% in size; note: potency is the fitted concentration of half-maximal effect; for viability: series mostly up to about 46 µM
Summary of the method: as §1

[4] = Quantitative highthroughput screen to assess conditional lethalithy of P12 Ichikawa cells grown in RPMI1640 with dialyzed fetal bovine serum (RPMI+ds) (AID 1963880); conditions: Potency: P12-Ichikawa viability;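 note: 100% = DMSO wells and 0% = empty wells on each plate; nearly all actives have a fitted effect of over 35% in size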
Summary of the method: as §1

[5] = Quantitative highthroughput screen to assess conditional lethalithy of SEM cells grown in Human Plasma-Like Medium with dialyzed fetal bovine serum (HPLM+ds) (AID 1963882); note: nearly all actives have a fitted effect of over 35% in size; note: potency is the fitted concentration of half-maximal effect; for viability: series mostly up to about 46 µM
Summary of the method: as §1

[6] = Quantitative highthroughput screen to assess conditional lethalithy of SEM cells grown in RPMI1640 with unreated serum (RPMI+s) (AID 1963883); note: nearly all actives have a fitted effect of over 35% in size; note: potency is the fitted concentration of half-maximal effect;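 for viability: 100% = DMSO wells and 0% = empty wells without cells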
Summary of the method: as §1

[7] = Quantitative highthroughput screen to assess conditional lethalithy of SEM cells grown in RPMI1640 with dialyzed fetal bovine serum (RPMI+ds) (AID 1963884); note: nearly all actives have a fitted effect of over 35% in size; note: potency is the fitted concentration of half-maximal effect;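 for viability: series mostly up to about 46 µM; 100% = DMSO control wells and 0% = empty wells without cells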
Summary of the method: as §1

[8] = Quantitative highthroughput screen to assess conditional lethalithy of P12 Ichikawa cells grown in RPMI1640 with untreated serum (RPMI+s) (AID 1963881); conditions: Potency: viability; note: nearly all actives have a fitted effect of over 35% in size; note: potency is the fitted concentration of half-maximal effect;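 for viability: series mostly up to about 46 µM; 100% = DMSO wells and 0% = empty wells without cells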
Summary of the method: as §1

[9] = Cellular viability qHTS for adrenocortical cancer (ACC) cell line SW-13 (AID 1963989); conditions: SW-13 ACC cells viability, CellTiter-Glo, 48 h; activity (max response): stronger effect = lower value;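 note: cells grown in serum-free medium with ITS supplement; % is set by controls: 0 for no effect and ±100 for the full control effect; nearly all actives have a fitted effect of over 65% in size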
Summary of the method: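 Compound titrations (up to 46 uM final, in DMSO) were applied to SW-13 cells for 48 h at 37C/5% CO2. Reading used CellTiter-Glo after 20 min at room temperature; fitted curves yielded IC50 and efficacy.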

[10] = Cellular viability qHTS for adrenocortical cancer (ACC) cell line NCI-H295R (AID 1963990); note: nearly all actives have a fitted effect of over 60% in size; note: potency is the fitted concentration of half-maximal effect
Summary of the method: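 Readout: CellTiter-Glo luminescence, 20 min RT. Exposure: 48 h, 37C/5% CO2. Cells: NCI-H295R, ITS-DMEM serum-free. Range: up to 46 uM. Analysis: 4PL fit, IC50 plus efficacy.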

[11] = Quantitative highthroughput screen to assess conditional lethalithy of NOMO1 cells grown in RPMI1640 with untreated serum (RPMI+s) (AID 1963876)
Summary of the method: as §1

Cc1c(O)cccc1C(=O)N[C@@H](CSc1ccccc1)[C@H](O)CN1C[C@H]2CCCC[C@@H]2C[C@@H]1C(=O)NC(C)(C)C
inactive: Potency [1] | Potency [2] | Potency [3] | Potency [4] | Potency [5] | Potency [6] | Potency [7]

Cc1c(Cn2c(C)nc3c(C(=O)O)cc(N4CCOCC4)cc32)cccc1C(F)(F)F
inactive: Potency [1] | Potency [3] | Potency [4] | Potency [8] | Potency [5] | Potency [6] | Potency [7] | activity (max response) [9] 6.79% | Potency [10]
active: Potency [2] 26400 nM

C[C@]12CC[C@H](O)CC1=CC[C@@H]1[C@H]2CC[C@]2(C)C(c3cccnc3)=CC[C@H]12
inactive: Potency [1] | Potency [2] | Potency [3] | Potency [8] | Potency [5] | Potency [6] | Potency [7]

N=C1SC(=Cc2ccc(-c3ccc4c(c3)C(=O)NC4=O)o2)C(=O)N1c1ccc(Br)cc1
active: Potency [6] 13200 nM
inactive: Potency [1] | Potency [2] | Potency [4] | Potency [8]

CC1(C)CCC[C@@]2(C)[C@@H]1CC[C@@]1(C)OC(=O)C[C@H]21
inactive: Potency [1] | Potency [2] | Potency [3] | Potency [4] | Potency [8] | Potency [5] | Potency [6] | Potency [7]

O=C(OCC#CCSc1nnc(-c2cccc3ccccc23)o1)c1cc2ccccc2s1
inactive: Potency [1] | Potency [2] | Potency [3] | Potency [4] | Potency [8] | Potency [5] | Potency [6] | Potency [7]

COc1cc2nc(N3CCN(C(=O)C4COc5ccccc5O4)CC3)nc(N)c2cc1OC (centres undefined)
inactive: Potency [11] | Potency [4] | Potency [8] | Potency [5] | Potency [6] | Potency [7]

CC(O)=C(C#N)C(=O)Nc1ccc(C(F)(F)F)cc1
inactive: Potency [1] | Potency [2] | Potency [3] | Potency [8]

OC[C@H]1O[C@@H](Oc2cc(O)cc(C=Cc3ccc(O)cc3)c2)[C@H](O)[C@@H](O)[C@H]1O
inactive: Potency [3] | Potency [4] | Potency [8] | Potency [5] | Potency [6] | Potency [7]
active: Potency [1] 2350 nM

O=c1[nH]c(=O)n([C@H]2C[C@@H](O)[C@@H](CO)O2)cc1C=CBr
inactive: Potency [1] | Potency [4] | Potency [8] | Potency [6] | Potency [7]

C[C@@H]1C[C@H]2[C@@H]3CCC4=CC(=O)C=C[C@]4(C)[C@@]3(F)[C@@H](O)C[C@]2(C)[C@@]1(O)C(=O)CO
inactive: Potency [1] | activity (max response) [9] 6.21% and 9.17% | Potency [10]

NNCCc1ccccc1
inactive: Potency [1] | Potency [3] | Potency [4] | Potency [8] | Potency [10]

COC(=O)N[C@H](C(=O)N1CCC[C@@H]1c1ncc(-c2ccc(-c3ccc(-c4cnc([C@@H]5CCCN5C(=O)[C@@H](NC(=O)OC)C(C)C)[nH]4)cc3)cc2)[nH]1)C(C)C
inactive: Potency [1] | Potency [3] | Potency [4] | Potency [8] | Potency [5]

CCC1=C[C@@H]2CN(C1)Cc1c([nH]c3ccccc13)[C@@](C(=O)OC)(c1cc3c(cc1OC)N(C)[C@@H]1[C@@](O)(C(=O)OC)[C@H](OC(C)=O)[C@]4(CC)C=CCN5CC[C@]31[C@@H]54)C2
active: Potency [1] 74.3 nM | Potency [3] 37.2 nM | Potency [8] 20.9 nM | Potency [5] 59 nM | Potency [6] 20.9 nM

CN(C)CCOc1cc(-c2cn[nH]c2)ccc1NC(=O)C1COc2ccccc2O1 (centres undefined)
active: Potency [1] 6620 nM | Potency [10] 17800 nM
inactive: Potency [3]

CC(C)N(CCCNC(=O)Nc1ccc(C(C)(C)C)cc1)C[C@H]1O[C@@H](n2cc(Br)c3c(N)ncnc32)[C@H](O)[C@H]1O
active: Potency [2] 20900 nM

CC(=O)NCC(=O)N1[C@H]2CC[C@H]1c1cc(Nc3ncc(C(F)(F)F)c(NC4CCC4)n3)ccc12
active: Potency [2] 296 nM | Potency [3] 132 nM | Potency [8] 132 nM | Potency [5] 118 nM | Potency [6] 105 nM | Potency [7] 105 nM

CC(C)OC(=O)C(C(=O)OC(C)C)=C1SC=CS1
inactive: Potency [1] | Potency [4] | Potency [8] | Potency [7] | activity (max response) [9] -12.3% and 0.529% | Potency [10]

CC(=O)O[C@@]12CO[C@H]1C[C@H](O)[C@@]1(C)C(=O)[C@H](O)C3=C(C)[C@@H](OC(=O)C(O)[C@@H](NC(=O)OC(C)(C)C)c4ccccc4)C[C@@](O)([C@@H](OC(=O)c4ccccc4)[C@@H]21)C3(C)C (some centres undefined)
inactive: Potency [1] | Potency [6] | Potency [7]

COc1cccc(-c2ccc(NC(=O)C3=C(C(=O)O)CCC3)c(F)c2)c1
inactive: Potency [2] | Potency [5]
active: Potency [3] 16600 nM

CC1(C)CCC(C)(C)c2cc(NC(=O)c3ccc(C(=O)O)cc3)ccc21
inactive: Potency [1] | Potency [3] | Potency [8] | Potency [5] | Potency [6] | Potency [7] | activity (max response) [9] -9.24% | Potency [10]

C[C@H](NCc1ccc(OCc2cccc(F)c2)cc1)C(N)=O
active: Potency [2] 20900 nM | Potency [3] 23500 nM | Potency [5] 469 nM | Potency [6] 662 nM | Potency [7] 332 nM

O=c1cc(-c2ccc(O)cc2)oc2cc(O)cc(O)c12
active: Potency [1] 18700 nM
inactive: Potency [3] | Potency [4] | Potency [8] | Potency [5] | Potency [6] | Potency [10]

O=C(Nc1ccccc1)Nc1ccc(-c2ccc(C(=O)[C@H]3CCC[C@H]3C(=O)O)cc2)cc1
active: Potency [1] 6620 nM
inactive: Potency [3] | Potency [8] | Potency [5] | Potency [6] | Potency [7]

CC1(C)C(=O)N(CCN2CCC(C(=O)c3ccc(F)cc3)CC2)c2ccccc21
active: Potency [1] 18700 nM
inactive: Potency [3] | Potency [8] | Potency [5] | Potency [6] | Potency [7]
